Bioassay records (PubChem BioAssay)
Hits are enriched below; roughly 21% of the tested compounds scored in any of these assays.
CHX counter = counter-screen for Shiga toxin inhibitors: cycloheximide protein synthesis inhibition; cell reporter, cycloheximide protein synthesis inhibition counterscreen; max response, %; 300,000 compounds, 12% hits; in the data active = max response mostly above about 13%, no sharp cut-off; inactive = mostly below about 14%; note: read at 38.3 µM for the half of the compounds with a filed dose; 0% is about no effect
Pf growth 48h = P. falciparum growth inhibition at 48 hours (one generation) | P. falciparum luciferase growth in erythrocytes, 48 h | 310,000 compounds, 5.9% hits | Potency, µM (doses to about 28.7 µM), for the others: at the top dose activity change, negative = inhibition, actives largely listed as inhibitors; note: potency is the fitted concentration of half-maximal effect; % is set by controls: 0 for no effect and ±100 for the full control effect
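In quantitative HTS format, infected erythrocytes bearing luciferase-reporter parasites were treated for a single generation at 37 C. Luminescence after adding detection reagent served as the growth measure.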
Shiga inhibitor = blocks Shiga toxin action in Vero cells; Vero cells, Shiga toxin protein synthesis inhibition reporter; inhibition, % at 38.7 µM; 290,000 compounds, 9.2% hits; AID 2315; in the data active = inhibition mostly above about 28%, no sharp cut-off; inactive = mostly below about 43%; note: 0% is about no effect
HCV inhibitor = blocks hepatitis C virus; Huh7.5.1 HCVcc-Cre infection, luciferase reporter, 44 h; 340,000 compounds, 3.4% hits; Potency, µM (doses to about 41.8 µM), without a hit: top-dose activity change, negative = inhibition, usual class: inhibitors; note: potency is the fitted concentration of half-maximal effect; % is set by controls: 0 for no effect and ±100 for the full control effect
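Seed cells (1,000/well) for 4 h; treat with compound and infect with HCVcc-Cre, moi about 0.5. Incubate 44 h, then detect luciferase activity.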
HCMV antiviral = inhibitors of human cytomegalovirus. HFF cells, HCMV-luciferase reporter, 72 h; hits give low values. AID 1259415. activity change, negative = inhibition, % at 57.5 µM. 410,000 compounds, 4.5% hits; in the data active = activity change below about -60%; inconclusive = no clear call, values can overlap the other calls; inactive = above about -39%; note: % is set by controls: 0 for no effect and ±100 for the full control effect
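Two compound doses tested in HFFs infected with HCMV-luciferase, MOI 1 PFU/cell, 72 h at 37C. Lysate luminescence read with OneGlo; data normalized against buffer-only and 10uM Salinomycin inhibitor controls.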
Pf growth 96h = P. falciparum growth inhibition at 96 hours; 320,000 compounds, 6.9% hits; Potency, µM (top dose mostly 28.7 µM), without a hit: top-dose activity change, negative = inhibition, usual class: inhibitors; P. falciparum luciferase reporter growth, 96 h; note: potency is the fitted concentration of half-maximal effect; % is set by controls: 0 for no effect and ±100 for the full control effect
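Readout is luminescence from an integrated firefly luciferase in P. falciparum. Red cells, 2% hematocrit and 0.05% parasitemia final, were cultured with compound through two parasite generations (96 hours) at 37 C, 5% CO2.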
* = called active by the depositor; ? = inconclusive; nt = not tested or not shown; ! = not active in a repeat; [ ] = another dose, or the depositor's remark. Unless noted, calls come from the whole dose curve; as a rule, active = well fitted inhibition curve with a large enough effect; inconclusive = small, poorly fitted or top-dose-only effect, or another doubt; inactive = no such curve, though single readings can be large or run the other way.

SMILES | CHX counter | Pf growth 48h | Shiga inhibitor | HCV inhibitor | HCMV antiviral | Pf growth 96h
Cc1ccc(/C=C/C(=O)c2ccccc(=O)c2O)cc1C | 51* | 8.3µM* | 77* | ? | -66* | 9.3µM*
N#CCC(=O)N/N=C/c1ccc(OCc2ccccc2)cc1 | 7 | 81% | 13 | 1% | -20 | 105%
C#CCSc1nc2sc3c(c2c(=O)n1-c1cccc(OC)c1)CCN(C(C)=O)C3 | nt | nt | nt | nt | -30 | nt
COc1ccc(C(=O)N2CCC(C(=O)Nc3ccc(OC)cc3OC)CC2)cc1 | nt | nt | nt | nt | -1 | nt
Cc1cc(C)c(S(=O)(=O)NCCc2sc(-c3cccnc3)nc2C)c(C)c1 | nt | nt | nt | nt | -23 | nt
C#CCN(C[C@@H]1[C@@H](OC(=O)Nc2cccs2)[C@@H](OC(=O)Nc2cccs2)Cn2c(=O)ccc(=O)n21)S(=O)(=O)c1ccc(C)cc1 | nt | nt | nt | nt | -103* | nt
Clc1ccc(-c2nnc(CSc3nnc(-c4cccs4)o3)o2)cc1 | 23 | 35% | 36 | -18% | -1 | -1%
CCOc1ccc(/C=N/Nc2ccccc2)cc1 | 27* | 3%[0.00184 µM] | 47* | -24% | 98 | 46%
COc1ccc(CN(C(=O)c2ccccc2OC)C2CCS(=O)(=O)C2)cc1 (stereo not drawn) | -2 | ? | 10 | 11% | 42 | 1%
COc1ccc(C(C)=O)cc1CN1C(=O)C(C)ON=C1c1ncccc1C (stereo not drawn) | nt | nt | nt | nt | 38 | nt
O=C(Nc1ccc(N2CCCC2)c(Cl)c1)c1cccnc1 | 39* | ? | 54* | ? | 10 | ?
Cc1ccc(C)c(NC(=O)CCOc2ccccc2)c1 | -1 | 1%[0.00184 µM] | -8 | 10% | -67*! | ?
Cc1nc2ccccc2c(=O)n1N(c1ccccc1)c1ccccc1 | -5 | ? | 10 | ? | -68* | 4%
CC(=O)Nc1ccccc1NC(=O)c1ccc(C)c(C)c1 | -1 | 5% | 26 | 0% | 12 | 44%
COc1ccc(OC)c(C2C3CN(C(C)C)CC=C3C(C#N)=C(N)C2(C#N)C#N)c1 (stereo not drawn) | -1 | ? | -13 | -5% | -8 | ?
O=C(Nc1nnc(CSCc2ccc(Cl)cc2)s1)c1cccc([N+](=O)[O-])c1 | -2 | 19% | -9 | 21% | -34 | ?
Cc1ccccc1-n1c(SCc2ccc(Cl)cc2)nc2[nH]ncc2c1=O | nt | nt | nt | nt | -20 | nt
O=C(O)C1=C[C@H](c2ccc3c(c2)OCO3)C[C@H](OCc2ccc(CO)cc2)O1 | nt | nt | nt | ? | 182 | nt
Cc1ccc(O)c(C(=O)/C=C/c2ccc3c(c2)OCCO3)c1 | 33* | 61% | 142* | -26% | 19 | ?
COc1cccc(C(=O)Nc2cc(-c3ccccc3)nn2-c2ccccc2)c1 | nt | nt | nt | nt | -1 | nt
COc1ccc(OC)c(NC(=O)COc2ccc3c(c2)CCC3)c1 | nt | 13µM* | nt | ? | 0 | ?
O=C(NCCCN1CCOCC1)c1ccc(Cl)c(S(=O)(=O)N2CCCCCC2)c1 | -2 | nt | -18 | ? | -81* | ?
CCCCCCCCN1C(=O)[C@@H](CC(=O)NCCCCc2ccccc2)C[C@@]2(C(=O)OC)C1=C[C@H](C(C)(C)C)O[C@@H]2C | nt | nt | nt | nt | -30 | nt
CC1(C)CC(=O)C=C(c2ccc(-c3cnc4ccccc4c3)cc2)C1=O | nt | nt | nt | nt | -71* | nt
COCC(=O)Nc1nnc(C2CCCCC2)s1 | 20* | 72% | 53* | -1% | 83 | -18%
SMILES | CHX counter | Pf growth 48h | Shiga inhibitor | HCV inhibitor | HCMV antiviral | Pf growth 96h
CCCOc1ccccc1/C=N/Nc1ccnc(=O)[nH]1 | 6 | ? | 3 | ? | 23 | -25%
COc1cccc(-c2n[nH]c3c2CCC3)c1 | 22* | ? | 52 | -7% | -4 | 95%
COc1ccc(NC(=O)CN(C)CC(=O)Nc2ccc3c(c2)CCC3)cc1 | -1 | 6% | -7 | -10% | -10 | 23%
CCC(=Nc1ccc(OC)cc1OC)c1c(O)n(C)c(=O)n(C)c1=O | 12 | ? | 37 | ? | -25 | -8%[5.75 µM]
Clc1ccc(CN2C3=NCCN3c3ccccc32)cc1 | -3 | ? | -15 | 13µM* | 13 | nt
CCOC(=O)CNC(=O)c1ccc(OCC(F)(F)F)cc1 | 28* | 292% | 82* | 5% | 70 | 111%
COc1cc(/C=C/c2ccc(O)cc2)cc(OC)c1 | 56* | nt | 84* | 13µM* | 13 | nt
CCOc1ccc(C(=O)O/N=C(\N)c2ccccn2)cc1OCC | 52* | -97% | 85* | 13µM* | 42 | 66%
O=[N+]([O-])c1ccc(C(O)CN2CCN(C/C=C/c3ccccc3)CC2)cc1 (stereo not drawn) | -1 | 7.4µM* | -2 | 13µM* | 7 | 4.1µM*
COCCCNC(=O)CCc1c(C)c2cc3c(C)coc3cc2oc1=O | -1 | ? | -1 | -21% | ? | ?
Cc1cccc(OCC(=O)N2CCc3ccccc3C2)c1 | 27* | 0% | 33* | 4% | 18 | ?
CCOc1ccc(OCC)c(NS(=O)(=O)c2ccc3c(c2)CCCN3C(C)=O)c1 | nt | nt | nt | nt | 0 | nt
CC(=O)Nc1ccc(SCC(=O)Nc2ccccc2-c2ccccc2)cc1 | 6 | -25% | 14 | -25% | ? | -23%
CC(C)CNC(=O)C(=O)Nc1cc2c3c(c1)C(C)C(=O)N3CCC2 (stereo not drawn) | 1 | -24% | -4 | 3% | 47 | 15µM*
Cn1c2ccccc2c2nn(-c3ccccc3)c(=O)cc21 | -2 | 1% | -21 | 12% | -25 | 10µM*
COc1ccc(NC(=O)CCC(=O)N/N=C/c2ccc([N+](=O)[O-])s2)cc1 | -3 | 7.4µM* | -2 | ? | -36 | ?
O=C(Nc1ccccc1)OC[C@@H]1CSCCS(=O)(=O)N1 | nt | nt | nt | nt | -6 | nt
O=C(NC(Cc1ccccc1)C(=O)O)C1CCCCC1 (stereo not drawn) | -5 | 3% | -11 | -7% | -4 | 10µM*
COc1ccc2nc(SCC(=O)NCc3ccccc3)[nH]c2c1 | 0 | 10% | -7 | 4% | 8 | ?
CCC(C)(C)n1nnnc1C(c1ccc2ncccc2c1)N1CCN(c2ccc(O)cc2)CC1 (stereo not drawn) | 1 | ? | -9 | 15% | -4 | ?
Cc1ccc2nc(-c3ccccn3)c(NC3CCCC3)n2c1 | 8 | -1% | 2 | ? | -66* | 41%
Cc1ccc(NC(=O)Nc2nnc(SCC(=O)N3CCCCC3)s2)cc1 | nt | nt | nt | nt | -87* | nt
Cc1nn(-c2ccccc2)c(N)c1N=Nc1cccc(S(=O)(=O)N2CCOCC2)c1 | 2 | ? | -3 | 22µM* | -68* | -29%
COC(=O)c1c(C)oc2ccc(N(C(=O)c3ccncc3)S(=O)(=O)c3ccccc3)cc12 | -4 | 15% | -13 | ? | -18 | 48%
Cc1cccc(CNC(=O)CC2C(=O)NCCN2C2CCCC2)c1 (stereo not drawn) | 11 | -21% | 21 | -6% | -20 | -26%
SMILES | CHX counter | Pf growth 48h | Shiga inhibitor | HCV inhibitor | HCMV antiviral | Pf growth 96h
Cc1[nH]c2ccccc2c1C(=O)COC(=O)c1nccnc1N | nt | ? | nt | -15% | -19 | ?
Cc1c(O)c(CN2CCCCC2)cc2c3c(c(=O)oc12)CCC3 | 2 | 10µM* | 2 | ? | 52 | 9.3µM*
CCOc1ccc(N2C(=O)CC(Sc3nnnn3-c3ccccc3)C2=O)cc1 (stereo not drawn) | 18* | -2% | 21 | 6% | -3 | 0%
S=c1[nH]ccn1-c1c(Cl)cccc1Cl | -6 | 39% | -11 | 13% | 8 | 2%
CC1(C)Cc2nc3sc4c(N(CCO)CCO)nnnc4c3cc2CO1 | 29* | 24% | 78* | -14% | 61 | 16%
CSc1ccc(CCNC(=O)c2cc3cc4cc(C)ccc4nc3s2)cc1 | nt | nt | nt | nt | 61 | nt
